Assay outcomes from PubChem.
The sample as a whole holds a higher share of hits than the screen did.
UbGFP stabilizer: ubiquitin-GFP accumulation via proteasome inhibition; 67,000 tested, under 10 active; AID 526; Ubiquitin-GFP reporter cells, proteasome inhibition, GFP fluorescence; response scale: untreated = 0%, 10 µM MG-132 = 100%; Potency, µM (doses to about 45.9 µM), actives largely listed as activators; active means well fitted activation curve with a large enough effect, not every such curve was filed as active; inconclusive means small, poorly fitted or top-dose-only effect, or another doubt; inactive means no such curve, though single readings can be large or run the other way
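Proteasome blockade was scored as a rise in GFP-expressing U2OS cells carrying a ubiquitin(G76V)-GFP construct, imaged after 4 hr compound treatment at 37 °C across a 46 uM–2.9 nM series.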
Hsp90 Hop PPI: changes Hsp90-Hop TPR2A binding signal, up or down; AlphaScreen TPR2A-His6 binding biotin-Hsp90 C-terminal peptide; Potency, µM (series often up to 57 µM); actives 0.44% (n = 71,000); AID 595; active means well fitted curve in either direction with a large enough effect; inconclusive means small, poorly fitted or top-dose-only effect, or another doubt
IkB signaling: IkB pathway inhibition in ABC-DLBCL cells; ABC-DLBCL IkBa-CBG/CBR dual luciferase ratio, 4 h; response scale: scaled: untreated 0%, proteasome inhibitor 100%; Potency, µM (series often up to 57.1 µM); actives 0.04% (n = 110,000); active means well fitted curve in the direction sought with a large enough effect in the signal ratio, not every such curve was filed as active; inconclusive means small, poorly fitted or top-dose-only effect, or a change in a side signal; the % refers to the signal ratio;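 further: the direction sought is a rising ratio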
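Luminescence ratio of IκBα-fused green versus native red beetle luciferase in OCI-Ly3 cells, 4 h post-doxycycline with compound; red signal alone, scaled from basal (0%) to zero light (-100%), flagged nonspecific or cytotoxic effects.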
HBB splice mod: modulators of hemoglobin beta chain splicing | HBB splicing reporter cell assay, activation; EGFP reporter with mutant IVS2-654 intron; response scale: normalised to 500 nM splice-correcting PNA | Potency, µM (titrated, usually from 46.1 µM), most hits filed as activators | actives 0.06% (n = 65,000) | AID 925
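Compounds were applied for 2 days to HeLa EGFP-654 cells, 500/well in Optimem with 2% FCS. The reporter's EGFP is disrupted by mis-splicing of beta-globin intron IVS2-654. Readout: summed well GFP fluorescence from 488 nm laser scanning; reference was 500 nM antisense […] 654 PNA.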
Epigenetic mod: epigenetic modulators derepressing GFP locus in mouse cells | Potency, µM (titrated, usually from 46.1 µM) | mouse C127i GFP locus derepression, cytometry, 30 h | AID 597 | actives 0.09% (n = 68,000)
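Locus derepression in mouse mammary C127i cells whose integrated CMV-GFP reporter is normally silent; GFP expression after 30 h compound treatment was quantified by counting fluorescent cells.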
Each line names hits and unclear results; the compound was inactive in the other large screens; ! = a repeat was not active. Unless noted, the call rests on the fitted dose curve; in most records, active means well fitted curve in the direction sought with a large enough effect; inconclusive means small, poorly fitted or top-dose-only effect, or another doubt; inactive means no such curve, though single readings can be large; an effect the other way counts as inactive or inconclusive.

Oc1c([C@H](Nc2ccccn2)c2ccccc2)ccc2cccnc12	Hsp90 Hop PPI inconclusive
CC(C)CO/N=C1/C[C@@H](O)[C@@H](O)[C@@H]2[C@@H]3C(=O)N(C(C)(C)C)C(=O)[C@H]3CC[C@@H]12	none (no result: UbGFP stabilizer, Hsp90 Hop PPI, IkB signaling, Epigenetic mod)
COC(=O)c1cn(CCOc2ccccc2)c2ccccc12	Hsp90 Hop PPI 25µM
Fc1c(F)c(F)c(CSc2nc3ccccc3[nH]2)c(F)c1F	Hsp90 Hop PPI 4µM
O=c1oc2c(O)c(O)cc3c(=O)oc4c(O)c(O)cc1c4c23	Hsp90 Hop PPI 32µM (no result: HBB splice mod)
Cc1ccc(S(=O)(=O)Oc2ccc(N=Nc3ccc(-c4ccc(N=Nc5c(O)ccc6cc(S(=O)(=O)O)cc(S(=O)(=O)O)c56)c(C)c4)cc3C)cc2)cc1	Hsp90 Hop PPI 0.05µM (no result: UbGFP stabilizer, Epigenetic mod)
c1ccc(CNCCN2CCNCC2)nc1	Hsp90 Hop PPI 4µM
C/C(=C\COc1cc(=O)[nH]c2ccccc12)CC[C@@H](O)C(C)(C)O	none (no result: HBB splice mod)
O=C1C(C=NCCCn2ccnc2)=C(O)c2ccccc21	Hsp90 Hop PPI 3.2µM
COc1ccc(-c2c(=O)n(OCc3ccccn3)c3ccccc3[n+]2[O-])cc1OC	none
Cc1coc(NC(=O)CSc2nc(-c3ccncc3)cc(C(F)(F)F)c2C#N)n1	Epigenetic mod 10µM (no result: HBB splice mod)
Clc1ccc(OCc2nc(-c3ccccn3)n[nH]2)cc1	Hsp90 Hop PPI 16µM, IkB signaling inconclusive, Epigenetic mod inconclusive
CCOC(=O)C1=C(C)NC(=O)NC1c1ccc(OC(C)C(=O)O)c(OC)c1 (configuration not stated)	Hsp90 Hop PPI 13µM
CC(C)C1=CC2=CC[C@H]3[C@@](C)(CCC[C@]3(C)C(=O)O)[C@@H]2CC1	none (no result: HBB splice mod)
COC(=O)NC(c1ccc(Cl)cc1)C(C(C)=O)C(=O)OC (configuration not stated)	none (no result: UbGFP stabilizer, Hsp90 Hop PPI, IkB signaling, Epigenetic mod)
CC(C)[C@@H](CC(=O)N[C@@H]1CCCC[C@H]1C(=O)N[C@H](CC(=O)N[C@@H](CCC(=O)O)CC(=O)O)Cc1c[nH]c2ccccc12)NC(=O)C[C@H](Cc1c[nH]c2ccccc12)NC(=O)[C@@H]1CNCC[C@H]1N	Hsp90 Hop PPI 16µM (no result: UbGFP stabilizer, Epigenetic mod)
N.N.N.N.N.N.N.N.N.N.N.N.N.N.O.O.[Ru].[Ru].[Ru]	Hsp90 Hop PPI 16µM
CC1=NNC(=S)NCCCN2CCN(CCCNC(=S)NN=C(C)C=NNC(=S)NCCCN3CCN(CCCNC(=S)NN=C1)CC3)CC2	Hsp90 Hop PPI 4µM
CCN(CC)CCC[C@H](C)Nc1c2ccc(Cl)cc2nc2ccc(OC)cc12	IkB signaling inconclusive, HBB splice mod 13µM, Epigenetic mod 13µM!
O=C(O)CCCSc1ccccc1	none
S=C([S-])NCCNC(=S)[S-].[Zn+2]	Hsp90 Hop PPI 16µM (no result: UbGFP stabilizer, Epigenetic mod)
CCCCSc1nc(-c2ccc(OC)cc2)ccc1C#N	none (no result: UbGFP stabilizer, Hsp90 Hop PPI, HBB splice mod, Epigenetic mod)
CC(=O)NCCNc1ncnc2ccc(-c3ccccc3C)cc12	none
C#CCCCO/N=C1/C[C@@H](O)[C@@H](O)[C@@H]2[C@@H]3C(=O)N(C(C)(C)C)C(=O)[C@H]3CC[C@@H]12	none (no result: UbGFP stabilizer, Hsp90 Hop PPI, IkB signaling, Epigenetic mod)
Oc1c(C(Nc2ccccn2)c2ccccn2)ccc2cccnc12 (configuration not stated)	Hsp90 Hop PPI 3.2µM, IkB signaling inconclusive, Epigenetic mod 5µM
CO[C@H]1COC(=O)[C@@H](CCSC)NC(=O)C/C=C\[C@@H](C)COC(=O)[C@@H](OCc2ccccc2)/C=C\[C@@H]1C	none (no result: UbGFP stabilizer, Hsp90 Hop PPI, IkB signaling, Epigenetic mod)
NS(=O)(=O)c1ccc(N=Nc2nc3[nH]cnc(=S)c3[nH]2)cc1	HBB splice mod 4µM
C=CCn1c(NC(=O)c2ccccc2)c(C#N)c2nc3ccccc3nc21	IkB signaling inconclusive, HBB splice mod 25µM
COc1ccc(CNC(=O)C(C#N)c2nc3ccccc3nc2N2CCN(C)CC2)cc1 (configuration not stated)	none
Nc1ccc2c3c(cccc13)CC2	Epigenetic mod 13µM (no result: UbGFP stabilizer, Hsp90 Hop PPI, IkB signaling, HBB splice mod)
Cc1ccc(N=Nc2c(O)ccc3cc(S(=O)(=O)O)ccc23)cc1	Hsp90 Hop PPI inconclusive
CCSc1nc(-c2ccc(OC)cc2)ccc1C#N	Hsp90 Hop PPI 25µM (no result: HBB splice mod)
CCN(CC)[C@@H](C)C(=O)N1c2ccccc2Sc2ccccc21	none
CC(=O)NC(c1ccco1)c1ccc2cccnc2c1O (configuration not stated)	Hsp90 Hop PPI 7.9µM, IkB signaling inconclusive, Epigenetic mod inconclusive
CCOC(=O)C1=C(C)NC(=O)NC1c1ccc(OCC(=O)OC)c(OC)c1 (configuration not stated)	none
COC(=O)NC(c1ccc(F)cc1)C(C(C)=O)C(=O)OC (configuration not stated)	none (no result: UbGFP stabilizer, Hsp90 Hop PPI, IkB signaling, Epigenetic mod)
COc1ccc2[nH]c(=O)c(CN(C3CCCCC3)C(c3nnnn3Cc3ccco3)C(C)C)cc2c1 (configuration not stated)	IkB signaling 7.9µM (no result: HBB splice mod)
